Measurements as given in ChEMBL document CHEMBL3433997, “St. Jude Leishmania screening dataset” (2016).

Molecular target: Glucose transporter (Leishmania mexicana) (UniProt O61059)
Assay: ST_JUDE_LEISH: Cytotoxicity at 2uM final concentration against transgenic Leishmania Mexicana promastigotes LmGT2 that are glucose transport deficient and complemented with the L. Mexicana glucose transporter 2. Activity is measured by DNA content using SYBR green in vitro
Assay type: functional

Row | SMILES | inhibition [%]
1 | N#CCCN1CCN(Cc2cccc(-c3ccc(-c4nc5cc(C(F)(F)F)ccc5[nH]4)cc3)c2)CC1 | 2.78
2 | COc1ccc2[nH]c(C)cc(=NN=Cc3ccccc3)c2c1 | -0.26
3 | N#Cc1cccc(NC(=O)Nc2cccc(-c3cccc(-c4nc5cc(C(F)(F)F)ccc5[nH]4)c3)c2)c1 | 3.18
4 | COc1ccc2nccc([C@@H](O)CN3CCC(NCc4cc5ccccc5nn4)CC3)c2c1 | 7.16
5 | COc1ccc(CN2CCCC(N3CC4(OC3=O)c3ccccc3-c3ccccc34)C2)c(O)c1 (configuration not stated) | 4.18
6 | FC(F)(F)c1ccc2c(NCCc3ccccc3)ccnc2c1 | 3.79
7 | Cc1c(-c2ccccc2)ccc2[nH]cc(CC#N)c12 | 0.3
8 | CCCCCCCNc1cc(C)nc2ccc(OC)cc12 | 12.4
9 | Cc1ccccc1Oc1ccc(Nc2ccnc(Nc3cccc(C(N)=O)c3)n2)cc1C(F)(F)F | 1.52
10 | Cc1cccc2nc(-c3cccc(-c4ccc(NC(=O)Nc5ccc(Cl)c(Cl)c5)cc4)c3)[nH]c12 | 1.91
11 | Clc1ccc(Cc2nc3ccccc3[nH]2)cc1Cl | 4.23
12 | COc1c(C2CCN(CCCCNC(=O)C=Cc3cc4cc(Cl)ccc4o3)CC2)ccc2c1CCCC2 | 0.08
